Measurements taken from publication PMC10668032, “Altered binding affinity of SIX1-Q177R correlates with enhanced WNT5A and WNT pathway effector expression in Wilms tumor”.
Whole data set: some 33,000 sequences, median “e-score” near -0.053, cut for the highest 2% near 0.38. The list comes from a sample in which the highest values are over-represented; it also holds similar and randomly drawn sequences.

target: T1, SIX1 homeodomain (reference allele) (human, UniProt Q15475 108-198); assay: universal protein binding microarray; Universal all-10-mer PBM (8x60K, AMADID 030236), 300 nM GST-tagged protein, Alexa Fluor 488 anti-GST; buffer, salt, pH and temperature not stated (as in Berger); high values mean tight binding; conditions: protein: ivt; tags: N-terminal GST; dsDNA, one strand shown
T1 sequence: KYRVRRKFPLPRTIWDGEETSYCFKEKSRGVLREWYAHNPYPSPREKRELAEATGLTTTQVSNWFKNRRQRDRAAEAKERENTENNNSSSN
Procedure, shortened: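 Binding of GST-tagged homeodomains is given as 8-mer E-scores from the Universal PBM Analysis Suite. The proteins were produced by in vitro transcription/translation, quantified by anti-GST western blot against a recombinant GST standard curve, and applied in duplicate at 300 nM final concentration to universal 'all 10-mer' protein binding microarrays (8×60K format).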

Q: For GGTATAAC, which binding signal is on record?
A: 0.301 ± 0.0179 E-score

Q: Which binding signal does the source give for GATGAGCC here?
A: 0.249 ± 0.0159 E-score

Q: Which binding signal does the source give for CAGATTAA here?
A: 0.217 ± 0.0579 E-score

Q: Which binding signal does the source give for GATCTAGA here?
A: 0.252 ± 0.0586 E-score

Q: Which binding signal does the source give for GATAGCAC here?
A: 0.236 ± 0.0609 E-score

Q: Which binding signal does the source give for ATATACAA here?
A: 0.27 ± 0.0205 E-score

Q: With GGTGATGA as the sequence, how does the binding signal read?
A: 0.191 ± 0.0354 E-score

Q: ATCTCAGA was tested. Which binding signal did it give?
A: 0.31 ± 0.0258 E-score

Q: How did the binding signal turn out when GGTAGATA was run?
A: 0.336 ± 0.0074 E-score

Q: Which binding signal does the source give for GTGTATTA here?
A: 0.271 ± 0.032 E-score

Q: Which binding signal does the source give for CATATCGA here?
A: 0.417 ± 0.00575 E-score

Q: Which binding signal does the source give for TAATCCAA here?
A: 0.1853 ± 0.00116 E-score

Q: For CACTGAGA, which binding signal is on record?
A: 0.188 ± 0.00306 E-score

Q: Which binding signal does the source give for ACACCTAT here?
A: 0.26 ± 0.021 E-score

Q: With GGATATCC as the sequence, how does the binding signal read?
A: 0.4671 ± 0.00165 E-score

Q: How did the binding signal turn out when ATACTGCA was run?
A: 0.242 ± 0.0213 E-score

Q: Which binding signal does the source give for ATACACAG here?
A: 0.289 ± 0.0145 E-score

Q: With GGGTGTTA as the sequence, how does the binding signal read?
A: 0.282 ± 0.0105 E-score

Q: ATATCTGA was tested. Which binding signal did it give?
A: 0.356 ± 0.0383 E-score

Q: Which binding signal does the source give for TATATGGA here?
A: 0.207 ± 0.0193 E-score

Q: For GATAGTAC, which binding signal is on record?
A: 0.212 ± 0.0174 E-score

Q: Which binding signal does the source give for CGATCTTC here?
A: 0.288 ± 0.0189 E-score

Q: With TCACCTGA as the sequence, how does the binding signal read?
A: 0.165 ± 0.00229 E-score

Q: CGTATCTC was tested. Which binding signal did it give?
A: 0.378 ± 0.00747 E-score

Q: ATCAATGC was tested. Which binding signal did it give?
A: 0.163 ± 0.0171 E-score

Q: How did the binding signal turn out when GAGGTATC was run?
A: 0.4767 ± 0.00464 E-score

Q: For ATGTATCC, which binding signal is on record?
A: 0.407 ± 0.00354 E-score

Q: With CAATGACA as the sequence, how does the binding signal read?
A: 0.198 ± 0.0712 E-score

Q: For ATCATCGC, which binding signal is on record?
A: 0.326 ± 0.0174 E-score

Q: With CATGATAC as the sequence, how does the binding signal read?
A: 0.4813 ± 0.00335 E-score

Q: Which binding signal does the source give for AAGGGTGA here?
A: 0.21 ± 0.0127 E-score

Q: AGGATAGG was tested. Which binding signal did it give?
A: 0.306 ± 0.0312 E-score

Q: Which binding signal does the source give for GATTATCA here?
A: 0.2193 ± 0.00188 E-score

Q: How did the binding signal turn out when GATAAAAC was run?
A: 0.164 ± 0.00658 E-score

Q: ATATTCTC was tested. Which binding signal did it give?
A: 0.269 ± 0.0439 E-score

Q: Which binding signal does the source give for AGGATCAG here?
A: 0.368 ± 0.0142 E-score

Q: For ATCAGGGC, which binding signal is on record?
A: 0.178 ± 0.0395 E-score

Q: Which binding signal does the source give for CAATCCGC here?
A: 0.29 ± 0.0084 E-score

Q: Which binding signal does the source give for ATACGTGG here?
A: 0.272 ± 0.04 E-score

Q: GAGGTGTA was tested. Which binding signal did it give?
A: 0.233 ± 0.0426 E-score

Q: With CGGTGATA as the sequence, how does the binding signal read?
A: 0.4094 ± 0.00389 E-score

Q: With CGAGACGA as the sequence, how does the binding signal read?
A: 0.156 ± 0.029 E-score

Q: CGATCTGC was tested. Which binding signal did it give?
A: 0.209 ± 0.00856 E-score

Q: Which binding signal does the source give for GCAATATA here?
A: 0.16 ± 0.0581 E-score

Q: Which binding signal does the source give for GAAGATAA here?
A: 0.154 ± 0.0705 E-score

Q: With AGTACGAT as the sequence, how does the binding signal read?
A: 0.248 ± 0.0454 E-score

Q: How did the binding signal turn out when TAACGATA was run?
A: 0.315 ± 0.0478 E-score

Q: With GAATAATA as the sequence, how does the binding signal read?
A: 0.226 ± 0.111 E-score

Q: Which binding signal does the source give for ATCGCTAG here?
A: 0.279 ± 0.0337 E-score

Q: With CACTGATA as the sequence, how does the binding signal read?
A: 0.404 ± 0.0311 E-score

Q: With ACTATACT as the sequence, how does the binding signal read?
A: 0.211 ± 0.0749 E-score

Q: Which binding signal does the source give for AAGATATG here?
A: 0.303 ± 0.0441 E-score

Q: With ATCACCGA as the sequence, how does the binding signal read?
A: 0.251 ± 0.0115 E-score

Q: How did the binding signal turn out when AGTTGTAT was run?
A: 0.215 ± 0.0407 E-score

Q: How did the binding signal turn out when AAAGGTAT was run?
A: 0.337 ± 0.087 E-score

Q: AAGGATAT was tested. Which binding signal did it give?
A: 0.365 ± 0.0541 E-score

Q: GCATAATA was tested. Which binding signal did it give?
A: 0.187 E-score

Q: How did the binding signal turn out when ATATATCC was run?
A: 0.438 ± 0.0246 E-score

Q: For ATACTTTG, which binding signal is on record?
A: 0.253 ± 0.096 E-score

Q: With GATCGGAC as the sequence, how does the binding signal read?
A: 0.248 ± 0.0437 E-score

Q: How did the binding signal turn out when TGTATACA was run?
A: 0.3188 ± 0.000346 E-score

Q: Which binding signal does the source give for ATAGTAGC here?
A: 0.187 ± 0.0294 E-score

Q: With ATACCCCC as the sequence, how does the binding signal read?
A: 0.454 ± 0.015 E-score

Q: Which binding signal does the source give for AAGTATTA here?
A: 0.254 ± 0.109 E-score

Q: For GAATGATA, which binding signal is on record?
A: 0.412 ± 0.066 E-score

Q: Which binding signal does the source give for ATATAGAG here?
A: 0.202 ± 0.0348 E-score

Q: With ATAGATCC as the sequence, how does the binding signal read?
A: 0.302 ± 0.00993 E-score

Q: CTATCCGA was tested. Which binding signal did it give?
A: 0.33 ± 0.00993 E-score

Q: How did the binding signal turn out when CATATCTC was run?
A: 0.342 ± 0.0177 E-score

Q: With AGGTATCA as the sequence, how does the binding signal read?
A: 0.487 ± 0.00797 E-score

Q: Which binding signal does the source give for ATCCGGGC here?
A: 0.3565 ± 0.000735 E-score

Q: GATACAGA was tested. Which binding signal did it give?
A: 0.268 ± 0.0783 E-score

Q: For GATCATAC, which binding signal is on record?
A: 0.3778 ± 0.00307 E-score

Q: With CTCGTATC as the sequence, how does the binding signal read?
A: 0.367 ± 0.0253 E-score

Q: Which binding signal does the source give for AGATCCCT here?
A: 0.292 ± 0.00813 E-score

Q: With AGATCCTA as the sequence, how does the binding signal read?
A: 0.2149 ± 0.00162 E-score

Q: For ATTGTATA, which binding signal is on record?
A: 0.308 ± 0.00631 E-score

Q: ATACCCGG was tested. Which binding signal did it give?
A: 0.407 ± 0.0266 E-score

Q: ATATAGCC was tested. Which binding signal did it give?
A: 0.25 ± 0.032 E-score

Q: For CCAGATCA, which binding signal is on record?
A: 0.39 ± 0.0106 E-score

Q: With CATACCTA as the sequence, how does the binding signal read?
A: 0.174 ± 0.0329 E-score

Q: How did the binding signal turn out when CGGGTATA was run?
A: 0.365 ± 0.00269 E-score

Q: How did the binding signal turn out when ATTCCGTG was run?
A: 0.156 ± 0.0528 E-score

Q: For ATCCCGCC, which binding signal is on record?
A: 0.27 ± 0.00284 E-score

Q: For CACTCCGG, which binding signal is on record?
A: 0.195 ± 0.0209 E-score

Q: With AAGCGATA as the sequence, how does the binding signal read?
A: 0.376 ± 0.0611 E-score

Q: How did the binding signal turn out when CATGAGAC was run?
A: 0.296 ± 0.000976 E-score

Q: CCTGATAG was tested. Which binding signal did it give?
A: 0.266 ± 0.022 E-score
